# B1: unnamed (peptide)
# chain: AERNYAPRLPRRETS
# B2: unnamed (peptide)
# chain: NRPAIRIPSLKKPAL
# B3: unnamed (peptide)
# chain: LLIRWLILMPLVGSR
# Target: CaNbp2
# Experiment: SPOT peptide array binding signal intensity (averaged, normalized) (arbitrary units (background-subtracted, floor 0; scale differs between SH3 domains)); higher = stronger binding of the SH3 domain to the peptide
# How it was run: (§1)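 Spot intensities were captured after detection with anti-GST antibody, an HRP-linked anti-mouse secondary and luminol, and quantified with Genespotter. The probes were GST-fused SH3 domains from four yeast species, produced in E. coli BL21(DE3), purified on glutathione Sepharose and incubated at 10 μg/ml overnight at 4°C on cellulose-bound synthetic 15-mer peptides with cysteines replaced by serines. Binding signal is the normalized, background-subtracted spot intensity averaged over replicates, and its arbitrary units differ between domains.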
row,Binder,SPOT peptide array binding signal intensity
1,B1,52.5
2,B2,270
3,B3,1390

# Target: CaRvs167
# Experiment: as above
# How it was run: as §1
row,Binder,SPOT peptide array binding signal intensity
1,B1,1200
2,B2,33.3
3,B3,524

# Target: CaRvs167-3
# Experiment: as above
# How it was run: as §1
row,Binder,SPOT peptide array binding signal intensity
1,B1,≤ 0
2,B2,23
3,B3,780

# Target: CaSho1
# Experiment: as above
# How it was run: as §1
row,Binder,SPOT peptide array binding signal intensity
1,B1,22.5
2,B2,218
3,B3,3580

# Target: CaSla1-D1-D2
# Experiment: as above
# How it was run: as §1
row,Binder,SPOT peptide array binding signal intensity
1,B1,19
2,B2,4.5
3,B3,30

# Target: CaSla1-D3
# Experiment: as above
# How it was run: as §1
row,Binder,SPOT peptide array binding signal intensity
1,B1,0.75
2,B2,0.75
3,B3,397

# Target: ScAbp1
# Experiment: as above
# How it was run: as §1
row,Binder,SPOT peptide array binding signal intensity
1,B1,27.8
2,B2,53.5
3,B3,35

# Target: ScBbc1
# Experiment: as above
# How it was run: as §1
row,Binder,SPOT peptide array binding signal intensity
1,B1,22.4
2,B2,9.25
3,B3,1.5

# Target: ScBem1-D1
# Experiment: as above
# How it was run: as §1
row,Binder,SPOT peptide array binding signal intensity
1,B1,6
2,B2,19
3,B3,60

# Target: ScBzz1-D1
# Experiment: as above
# How it was run: as §1
row,Binder,SPOT peptide array binding signal intensity
1,B1,56.8
2,B2,31.5
3,B3,37

# Target: ScBzz1-D2
# Experiment: as above
# How it was run: as §1
row,Binder,SPOT peptide array binding signal intensity
1,B1,73.8
2,B2,12.5
3,B3,240

# Target: ScCyk3
# Experiment: as above
# How it was run: as §1
row,Binder,SPOT peptide array binding signal intensity
1,B1,2.25
2,B2,20
3,B3,122

# Target: ScFus1
# Experiment: as above
# How it was run: as §1
row,Binder,SPOT peptide array binding signal intensity
1,B1,≤ 0
2,B2,243
3,B3,3690

# Target: ScHof1
# Experiment: as above
# How it was run: as §1
row,Binder,SPOT peptide array binding signal intensity
1,B1,17.1
2,B2,≤ 0
3,B3,0.25

# Target: ScHse1
# Experiment: as above
# How it was run: as §1
row,Binder,SPOT peptide array binding signal intensity
1,B1,42
2,B2,2200
3,B3,2940

# Target: ScLsb1
# Experiment: as above
# How it was run: as §1
row,Binder,SPOT peptide array binding signal intensity
1,B1,184
2,B2,118
3,B3,11

# Target: ScLsb2
# Experiment: as above
# How it was run: as §1
row,Binder,SPOT peptide array binding signal intensity
1,B1,158
2,B2,12.5
3,B3,33

# Target: ScLsb3
# Experiment: as above
# How it was run: as §1
row,Binder,SPOT peptide array binding signal intensity
1,B1,6160
2,B2,40
3,B3,850

# Target: ScLsb4
# Experiment: as above
# How it was run: as §1
row,Binder,SPOT peptide array binding signal intensity
1,B1,3130
2,B2,10
3,B3,150

# Target: ScMyo3
# Experiment: as above
# How it was run: as §1
row,Binder,SPOT peptide array binding signal intensity
1,B1,0.75
2,B2,1
3,B3,5

# Target: ScMyo5
# Experiment: as above
# How it was run: as §1
row,Binder,SPOT peptide array binding signal intensity
1,B1,≤ 0
2,B2,≤ 0
3,B3,7

# Target: ScNbp2
# Experiment: as above
# How it was run: as §1
row,Binder,SPOT peptide array binding signal intensity
1,B1,283
2,B2,169
3,B3,566

# Target: ScPex13
# Experiment: as above
# How it was run: as §1
row,Binder,SPOT peptide array binding signal intensity
1,B1,252
2,B2,23.8
3,B3,65.2

# Target: ScRvs167
# Experiment: as above
# How it was run: as §1
row,Binder,SPOT peptide array binding signal intensity
1,B1,2200
2,B2,39.8
3,B3,19.3

# Target: ScSho1
# Experiment: as above
# How it was run: as §1
row,Binder,SPOT peptide array binding signal intensity
1,B1,268
2,B2,412
3,B3,2890

# Target: ScSla1-D1-D2
# Experiment: as above
# How it was run: as §1
row,Binder,SPOT peptide array binding signal intensity
1,B1,206
2,B2,167
3,B3,23

# Target: ScSla1-D3
# Experiment: as above
# How it was run: as §1
row,Binder,SPOT peptide array binding signal intensity
1,B1,13
2,B2,4
3,B3,132

# Target: SpAbp1-D1
# Experiment: as above
# How it was run: as §1
row,Binder,SPOT peptide array binding signal intensity
1,B1,50.5
2,B2,135
3,B3,248

# Target: SpBbc1
# Experiment: as above
# How it was run: as §1
row,Binder,SPOT peptide array binding signal intensity
1,B1,7.25
2,B2,3.75
3,B3,22.8

# Target: SpBzz1-D1
# Experiment: as above
# How it was run: as §1
row,Binder,SPOT peptide array binding signal intensity
1,B1,332
2,B2,92
3,B3,300

# Target: SpBzz1-D2
# Experiment: as above
# How it was run: as §1
row,Binder,SPOT peptide array binding signal intensity
1,B1,4.5
2,B2,≤ 0
3,B3,13.5

# Target: SpCyk3
# Experiment: as above
# How it was run: as §1
row,Binder,SPOT peptide array binding signal intensity
1,B1,2
2,B2,5
3,B3,25

# Target: SpHof1
# Experiment: as above
# How it was run: as §1
row,Binder,SPOT peptide array binding signal intensity
1,B1,49.2
2,B2,66.5
3,B3,306

# Target: SpHof1-2
# Experiment: as above
# How it was run: as §1
row,Binder,SPOT peptide array binding signal intensity
1,B1,10.2
2,B2,1.5
3,B3,75.2

# Target: SpHof1-3
# Experiment: as above
# How it was run: as §1
row,Binder,SPOT peptide array binding signal intensity
1,B1,197
2,B2,850
3,B3,2420

# Target: SpHse1
# Experiment: as above
# How it was run: as §1
row,Binder,SPOT peptide array binding signal intensity
1,B1,85.5
2,B2,664
3,B3,2700

# Target: SpLsb1
# Experiment: as above
# How it was run: as §1
row,Binder,SPOT peptide array binding signal intensity
1,B1,177
2,B2,43.5
3,B3,2

# Target: SpLsb4
# Experiment: as above
# How it was run: as §1
row,Binder,SPOT peptide array binding signal intensity
1,B1,3100
2,B2,27.5
3,B3,341

# Target: SpMyo1
# Experiment: as above
# How it was run: as §1
row,Binder,SPOT peptide array binding signal intensity
1,B1,11.5
2,B2,≤ 0
3,B3,18

# Target: SpNbp2
# Experiment: as above
# How it was run: as §1
row,Binder,SPOT peptide array binding signal intensity
1,B1,≤ 0
2,B2,104
3,B3,1450

# Target: SpPex13
# Experiment: as above
# How it was run: as §1
row,Binder,SPOT peptide array binding signal intensity
1,B1,3.5
2,B2,3
3,B3,232

# Target: SpRvs167
# Experiment: as above
# How it was run: as §1
row,Binder,SPOT peptide array binding signal intensity
1,B1,1930
2,B2,13.3
3,B3,37.7

# Target: SpSla1-D1-D2
# Experiment: as above
# How it was run: as §1
row,Binder,SPOT peptide array binding signal intensity
1,B1,≤ 0
2,B2,≤ 0
3,B3,≤ 0

# Target: SpSla1-D3
# Experiment: as above
# How it was run: as §1
row,Binder,SPOT peptide array binding signal intensity
1,B1,≤ 0
2,B2,≤ 0
3,B3,120

# Target: AgAbp1
# Experiment: as above
# How it was run: as §1
row,Binder,SPOT peptide array binding signal intensity
1,B2,20
2,B3,19.5

# Target: AgBbc1
# Experiment: as above
# How it was run: as §1
row,Binder,SPOT peptide array binding signal intensity
1,B2,12.5
2,B3,29.5

# Target: AgBem1-D1
# Experiment: as above
# How it was run: as §1
row,Binder,SPOT peptide array binding signal intensity
1,B2,54.5
2,B3,284

# Target: AgBzz1-D1
# Experiment: as above
# How it was run: as §1
row,Binder,SPOT peptide array binding signal intensity
1,B2,16
2,B3,39

# Target: AgBzz1-D2
# Experiment: as above
# How it was run: as §1
row,Binder,SPOT peptide array binding signal intensity
1,B2,7
2,B3,62

# Target: AgCyk3
# Experiment: as above
# How it was run: as §1
row,Binder,SPOT peptide array binding signal intensity
1,B2,2
2,B3,24.5

# Target: AgFus1
# Experiment: as above
# How it was run: as §1
row,Binder,SPOT peptide array binding signal intensity
1,B2,226
2,B3,3190

# Target: AgHof1
# Experiment: as above
# How it was run: as §1
row,Binder,SPOT peptide array binding signal intensity
1,B2,111
2,B3,53

# Target: AgHse1
# Experiment: as above
# How it was run: as §1
row,Binder,SPOT peptide array binding signal intensity
1,B2,800
2,B3,2550

# Target: AgLsb1
# Experiment: as above
# How it was run: as §1
row,Binder,SPOT peptide array binding signal intensity
1,B2,361
2,B3,2.5

# Target: AgLsb4
# Experiment: as above
# How it was run: as §1
row,Binder,SPOT peptide array binding signal intensity
1,B2,18.5
2,B3,1800

# Target: AgMyo5
# Experiment: as above
# How it was run: as §1
row,Binder,SPOT peptide array binding signal intensity
1,B2,0.5
2,B3,4.5

# Target: AgNbp2
# Experiment: as above
# How it was run: as §1
row,Binder,SPOT peptide array binding signal intensity
1,B2,114
2,B3,722

# Target: AgRvs167
# Experiment: as above
# How it was run: as §1
row,Binder,SPOT peptide array binding signal intensity
1,B2,1.33
2,B3,26.5

# Target: AgSho1
# Experiment: as above
# How it was run: as §1
row,Binder,SPOT peptide array binding signal intensity
1,B2,21.5
2,B3,1270

# Target: AgSla1-D1-D2
# Experiment: as above
# How it was run: as §1
row,Binder,SPOT peptide array binding signal intensity
1,B2,24
2,B3,41

# Target: AgSla1-D3
# Experiment: as above
# How it was run: as §1
row,Binder,SPOT peptide array binding signal intensity
1,B2,5.5
2,B3,5

# Target: CaAbp1-D1
# Experiment: as above
# How it was run: as §1
row,Binder,SPOT peptide array binding signal intensity
1,B2,191
2,B3,334

# Target: CaAbp1-D2
# Experiment: as above
# How it was run: as §1
row,Binder,SPOT peptide array binding signal intensity
1,B2,44
2,B3,321

# Target: CaBbc1
# Experiment: as above
# How it was run: as §1
row,Binder,SPOT peptide array binding signal intensity
1,B2,122
2,B3,68

# Target: CaBem1-D1
# Experiment: as above
# How it was run: as §1
row,Binder,SPOT peptide array binding signal intensity
1,B2,41
2,B3,125

# Target: CaBzz1-D1
# Experiment: as above
# How it was run: as §1
row,Binder,SPOT peptide array binding signal intensity
1,B2,25.5
2,B3,222

# Target: CaBzz1-D2
# Experiment: as above
# How it was run: as §1
row,Binder,SPOT peptide array binding signal intensity
1,B2,21.8
2,B3,109

# Target: CaCyk3
# Experiment: as above
# How it was run: as §1
row,Binder,SPOT peptide array binding signal intensity
1,B2,7
2,B3,48

# Target: CaFus1
# Experiment: as above
# How it was run: as §1
row,Binder,SPOT peptide array binding signal intensity
1,B2,765
2,B3,5090

# Target: CaHof1
# Experiment: as above
# How it was run: as §1
row,Binder,SPOT peptide array binding signal intensity
1,B2,≤ 0
2,B3,1.25

# Target: CaHse1
# Experiment: as above
# How it was run: as §1
row,Binder,SPOT peptide array binding signal intensity
1,B2,27
2,B3,875

# Target: CaLsb1
# Experiment: as above
# How it was run: as §1
row,Binder,SPOT peptide array binding signal intensity
1,B2,2.5
2,B3,26.5

# Target: CaLsb4
# Experiment: as above
# How it was run: as §1
row,Binder,SPOT peptide array binding signal intensity
1,B2,10.5
2,B3,191

# Target: CaMyo5
# Experiment: as above
# How it was run: as §1
row,Binder,SPOT peptide array binding signal intensity
1,B2,2.75
2,B3,40

# — the supplement of paper PMC4466140
